Results filed as inconclusive are left out. The source made the active and inactive calls. Calls follow the shape of the dose curve; as a rule, active = well fitted curve in the direction sought with a large enough effect; inconclusive = small, poorly fitted or top-dose-only effect, or another doubt; inactive = no such curve, though single readings can be large; an effect the other way counts as inactive or inconclusive.
Legend:
[1] = qHTS for ATAD5 Antagonist screened against the NCATS CANVASS Library (AID 1347370);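 also: HEK293T cells carrying an ATAD5 luciferase reporter co-treated with 10 µM 5-fluorouridine; series mostly up to about 46 µM; nearly all actives have a fitted effect of over 65% in size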
Summary of the method: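 HEK293T cells with a stably integrated ATAD5-controlled luciferase reporter were exposed to compounds (11-pt) alongside 10 uM 5-fluorouridine as ATAD5 stabilizer for 16hr at 37C. Viability was read by CellTiter-Fluor fluorescence, then ATAD5 by luminescence.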

[2] = J3T Cancer Cell Toxicity qHTS against the NCATS CANVASS Library (AID 1347371);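 also: J3T is a canine glioma cancer cell line seeded at 500 cells per well; series mostly up to about 46 µM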
Summary of the method: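 J3T dog glioma cells (500 cells/well) were exposed to compounds in an 11-point series for 72 hr at 37C, 5% CO2. Cytotoxicity was read as ATP content by CellTiterGlo luminescence.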

[3] = target: Nuclear receptor subfamily 1 group I member 3 (Homo sapiens) (UniProt Q14994); test: qHTS for Constitutive Androstane Receptor (CAR) Agonist screened against the NCATS CANVASS Library (AID 1347373);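 also: every well also contained 1.5 µM PK11195 alongside the test compound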
Chain of Nuclear receptor subfamily 1 group I member 3 (Homo sapiens) (Q14994 whole entry, looked up): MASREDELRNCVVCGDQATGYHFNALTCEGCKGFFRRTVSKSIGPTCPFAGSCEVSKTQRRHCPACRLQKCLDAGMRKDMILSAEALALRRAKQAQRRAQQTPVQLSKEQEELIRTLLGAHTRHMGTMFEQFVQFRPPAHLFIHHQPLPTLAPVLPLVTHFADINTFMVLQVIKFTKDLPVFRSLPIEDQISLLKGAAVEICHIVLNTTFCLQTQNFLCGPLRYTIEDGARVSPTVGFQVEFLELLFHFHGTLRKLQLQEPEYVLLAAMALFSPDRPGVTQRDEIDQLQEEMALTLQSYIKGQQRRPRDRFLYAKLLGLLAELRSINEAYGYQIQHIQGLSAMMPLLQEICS
Summary of the method: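 HepG2 cells stably expressing hCAR and a CYP2B6-2.2kb luciferase reporter were treated for 24hr at 37C with compounds (11-point qHTS) in the presence of 1.5uM PK11195. Reporter activation was read by ONE-Glo luminescence.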

[4] = qHTS for Hypoxia signaling pathway (HIF-1) antagonists against the NCATS CANVASS Library (AID 1347374);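 also: HRE-bla ME-180 cells stimulated with cobalt chloride to stabilize HIF-1alpha; series mostly up to about 38 µM; nearly all actives have a fitted effect of over 60% in size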
Summary of the method: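 HRE-bla ME-180 cells (2,000/well, 0.5% dialyzed FBS) were pre-incubated 5 h, then given an 11-point compound series plus CoCl2 (60 uM solution as added) for 17 h at 37C. CCF4 β-lactamase read (ex 405, em 460/530 nm) after 2 h at RT.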

[5] = qHTS for Hypoxia signaling pathway (HIF-1) agonists against the NCATS CANVASS Library (AID 1347375); also: potency is read from the fitted curve at half-maximal effect
Summary of the method: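 HRE-bla ME-180 cells (beta-lactamase reporter under hypoxia responsive element) in 0.5% dialyzed FBS medium, 5 h at 37C, then compound 17 h, 11-point qHTS series. CCF4-AM FRET substrate 2 h RT; 460/530 nm emission read.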

[6] = 10-beta competent E. coli microbial cell viability qHTS against the NCATS CANVASS Library (AID 1347376); also: series mostly up to about 46 µM
Summary of the method: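 10-beta competent E. coli (0.9 OD culture diluted to 0.2 OD) exposed to compounds in an 11-point qHTS series, incubated overnight at 37C, 5% CO2. Viability read as ATP by BacTiter-Glo luminescence after 20 min at room temperature.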

[7] = DH5-alpha competent E. coli microbial cell viability qHTS against the NCATS CANVASS Library (AID 1347377); conditions: outcome: dose series up to 46.1 µM unless noted
Summary of the method: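 DH5-alpha E. coli suspension (0.9 OD culture diluted to 0.2 OD) exposed to compounds in an 11-point series, overnight at 37C, 5% CO2. Viability read as ATP by BacTiter-Glo luminescence after 20 min at room temperature.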

[8] = qHTS for Inflammasome Signaling Inhibitors: IL-1-beta AlphaLISA screen against the NCATS CANVASS Library (AID 1347379);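 also: human THP-1 cells primed with LPS then triggered with ATP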
Summary of the method: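 Human THP-1 cells were pretreated 1 hr at 37 °C with compounds (up to 57.5 uM final), then stimulated with LPS (250 ng/mL final) and ATP (1.25 mM final). Secreted IL-1B was read by AlphaLISA after 16 hr.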

[9] = qHTS for Antimalaria activity screened against the NCATS CANVASS Library (AID 1347380);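 also: Plasmodium falciparum strain Dd2 asexual parasites grown in red blood cells; series mostly up to about 29 µM; nearly all actives have a fitted effect of over 40% in size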
Summary of the method: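 P. falciparum Dd2-infected RBCs (2.5% hematocrit final, 0.3% parasitemia) in Albumax II RPMI were exposed to compounds in an 11-point qHTS series for 72 h at 37C under 5% O2/5% CO2, then lysed with SYBR Green.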

[10] = Inflammasome Signaling qHTS Counterscreen: IL-1-beta AlphaLISA counterscreen against the NCATS CANVASS Library (AID 1347381);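 also: cell-free check with purified IL-1β in medium and no THP-1 cells; series mostly up to about 57 µM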
Summary of the method: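 To flag interference with the AlphaLISA read-out, a known amount of purified IL-1-beta (4 pg) replaced cell supernatant. Detection used anti-IL-1-beta acceptor beads, biotinylated antibody and streptavidin donor beads at room temperature.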

[11] = Cytotoxicity qHTS for assessment of Hepg2 cells membrane integrity screened against the NCATS CANVASS Library (AID 1347387)
Summary of the method: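 HepG2 cells (2000/well) attached overnight at 37C, then received compounds in an 11-point series at 0.59 nM - 46 uM final for 5 hr. LDH release was detected fluorometrically (ex 560/em 590 nm) with CytoTox-ONE reagent after 10 min at room temperature.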

[12] = qHTS for Activators of p53 Stress Response Pathway screened against the NCATS CANVASS Library (AID 1347388); also: potency is read from the fitted curve at half-maximal effect
Summary of the method: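 Beta-lactamase reporter driven by p53 response elements in HCT-116 cells, read as the 460 nm/530 nm emission ratio after CCF4 loading, following 16 h of exposure to an 11-point series. Cell viability was measured in the same wells by CellTiter-Glo luminescence.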

[13] = qHTS assay for small molecule disruptors of mitochondrial membrane potential screened against the NCATS CANVASS Library (AID 1347389); also: series mostly up to about 46 µM; nearly all actives have a fitted effect of over 60% in size
Summary of the method: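 HepG2 cells (2,000/well) were plated overnight at 37C, exposed to compound for 1 hr at 37C/5% CO2, then loaded with Mito-MPS dye for 30 min. Depolarization was read as a drop in red (590 nm) to green (535 nm) fluorescence ratio.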

[14] = Secretion counterscreen for inhibitors of the SERCaMP assay screened against the NCATS CANVASS Library (AID 1347390);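 also: light from luciferase secreted into medium read as a measure of general secretion; series mostly up to about 77 µM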
Summary of the method: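 SH-SY5Y cells expressing constitutively secreted GLuc, 1000 cells/well, attached 4 h at 37C, then exposed to compounds (0.001 - 77 uM, 11-pnt series) for 20 h. Coelenterazine added; luminescence read to flag secretory-pathway interferers.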

[15] = qHTS for activators of Nrf2/ARE signaling pathway screened against the NCATS CANVASS Library (AID 1347391); also: nearly all actives have a fitted effect of over 60% in size
Summary of the method: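 ARE-bla HepG2 beta-lactamase reporter cells, 2000 cells/well, were preincubated 5 h, then exposed to compounds (11-point series) for 16 h at 37C. CCF4 fluorescence (ex 405, em 460/530 nm) after 2 h at room temperature.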

[16] = qHTS for activators of dead-cell proteases activity screened against the NCATS CANVASS Library (AID 1347392);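 also: luminescence from protease leaking out of membrane-damaged cells cleaving impermeant substrate; rising signal means more cytotoxicity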
Summary of the method: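 Compounds are pin-transferred onto attached HepG2 cells, giving 11 final concentrations. After 5 h at 37C, AAF-aminoluciferin reagent is added and luminescence is recorded at room temperature.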

[17] = qHTS for inhibitors of ER calcium dysfunction: SERCaMP assay screened against the NCATS CANVASS Library (AID 1347393);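 also: series mostly up to about 77 µM; lower secreted reporter signal means inhibitor of ER calcium depletion; nearly all actives have a fitted effect of over 40% in size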
Summary of the method: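 Thapsigargin-induced ER calcium depletion drives GLuc-SERCaMP secretion from SH-SY5Y cells; compounds given 16 h beforehand were scored by lowered coelenterazine luminescence after 4 h challenge.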

[18] = Vero-766 cells viability qHTS against the NCATS CANVASS Library: Counterscreen for Zika virus inhibition assay (AID 1347394); also: series mostly up to about 46 µM; nearly all actives have a fitted effect of over 60% in size
Summary of the method: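 Uninfected Vero 766 (African green monkey) cells, 1000/well, attached overnight, then exposed 72 h at 37C to compounds (11-point qHTS). Viability read by CellTiter-Glo luminescence; media-only wells served as 100% inhibition.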

[19] = qHTS for inhibitors of Wild type Zika virus screened against the NCATS CANVASS Library (AID 1347396);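 also: ATP luminescence of surviving cells so rescue from viral cell killing; series mostly up to about 46 µM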
Summary of the method: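 Using ATP-based luminescence (CellTiter Glo), this screen scores rescue of Vero 766 cells from wild-type Zika killing at 72 h post-infection. Compounds are tested in a concentration series.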

[20] = Viability qHTS for inhibitors of the SERCaMP assay screened against the NCATS CANVASS Library (AID 1347400); also: series mostly up to about 92 µM; nearly all actives have a fitted effect of over 70% in size
Summary of the method: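 SH-SY5Y-GLuc SERCaMP MJH297-derived cells (1000 cells/well) were pre-incubated 4 h at 37C, then exposed to compounds for 48 h. Viability was read as CellTiter-Glo luminescence; bortezomib served as positive control.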

[21] = Redox Reaction Profiling qHTS: Assay Interference Panel against the NCATS CANVASS Library (AID 1347401)
Summary of the method: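 Cell-free redox surrogate: 5 uM resazurin + 200 uM DTT, 50 mM HEPES pH 7.3/50 mM NaCl; cpds pinned, 11-pt qHTS; Ex525/Em598 read t0 and t=15 min, dark.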

Measured: Potency

CNc1ccc(Cl)cc1C(=O)OC[C@]1(C)[C@H]2CC[C@]3(C)[C@@H](C[C@@H](OC)[C@H](C)[C@H]3C3=C(O)C(=O)OC3O)[C@]2(C)CC[C@H]1O (stereo partly specified)
active: [5] 13.3 µM | [12] 20.9 µM
inactive: all other assays above

Source: PubChem BioAssay (NCATS)
